Test results: article PMC7826789 (International Journal of Molecular Sciences, 2021)

Each molecule was assayed on PI4KB.
For `COc1ccc(-c2cc3c(C)nc(N)nc3n([C@H]3CC[C@H](O)CC3)c2=O)cn1` [PFE-PKIS 40], the Kinases covered was “PI4KB”. In the case of `COc1ccc(-c2cc3c(C)nc(N)nc3n([C@H]3CC[C@H](OCCO)CC3)c2=O)cn1` [PFE-PKIS 29], the Kinases covered is reported as “PI4KB”. In the case of `NS(=O)(=O)c1cccc(-c2ccc3nccc(-c4cccc(S(N)(=O)=O)c4)c3c2)c1` [GW867253], the Kinases covered is reported as “PI4KB”.

What follows are molecules tested on PIK3C2G.
For `COc1ccc(-c2cc3c(C)nc(N)nc3n([C@H]3CC[C@H](O)CC3)c2=O)cn1` [PFE-PKIS 40], the Kinases covered was “PIK3C2G”. With `COc1ccc(-c2cc3c(C)nc(N)nc3n([C@H]3CC[C@H](OCCO)CC3)c2=O)cn1` [PFE-PKIS 29] the Kinases covered was “PIK3C2G”. `CN(C)C(=O)/C(C#N)=C/c1ccc(-c2nc3cnc4[nH]ccc4c3n2C2CCCCC2)o1` [FM-381] was tested, and the Kinases covered was “PIK3C2G”.

What follows are molecules tested on PIK3CB.
With `COc1ccc(-c2cc3c(C)nc(N)nc3n([C@H]3CC[C@H](O)CC3)c2=O)cn1` [PFE-PKIS 40] the Kinases covered was “PIK3CB”. `Cc1c(Cn2c(C)nn3c(=O)cc(N4CCO[C@H](C)C4)nc23)cccc1C(F)(F)F` [GSK2373690] was tested, and the Kinases covered was “PIK3CB”. For `COc1ccc(-c2cc3c(C)nc(N)nc3n([C@H]3CC[C@H](OCCO)CC3)c2=O)cn1` [PFE-PKIS 29], the Kinases covered was “PIK3CB”. `Cc1c(Cn2ccn3c(=O)nc(N4CCOCC4)cc23)cccc1C(F)(F)F` [GSK2336394] was tested, and the Kinases covered was “PIK3CB”. For `Cc1c(Cn2c(C)c(C)n3c(=O)cc(N4CCOCC4)nc23)cccc1C(F)(F)F` [GSK2328680], the Kinases covered was “PIK3CB”.

The molecules below were run on PIK3CD.
For `COc1ccc(-c2cc3c(C)nc(N)nc3n([C@H]3CC[C@H](O)CC3)c2=O)cn1` [PFE-PKIS 40], the Kinases covered was “PIK3CD”. For `COc1ccc(-c2cc3c(C)nc(N)nc3n([C@H]3CC[C@H](OCCO)CC3)c2=O)cn1` [PFE-PKIS 29], the Kinases covered was “PIK3CD”. With `COc1ncc(-c2cc(-c3ncc(CN4C[C@@H](C)O[C@@H](C)C4)o3)c3cn[nH]c3c2)cc1NS(C)(=O)=O` [GSK2292767] the Kinases covered was “PIK3CD”. In the case of `CC(C)N1CCN(Cc2cnc(-c3cc(-c4cccc5[nH]ccc45)cc4[nH]ncc34)o2)CC1` [GSK2269557], the Kinases covered is reported as “PIK3CD”.
